Experiment [1] in a line: qHTS assay to identify small molecule antagonists of the glucocorticoid receptor (GR) signaling pathway - cell viability counter screen (AID 720693). Also: nearly all actives have a fitted effect of over 55% in size.
Experiment [2] can be described thus: qHTS assay for identifying genotoxic compounds that show differential cytotoxicity against isogenic chicken DT40 cell lines with known DNA damage response pathways - wild type cell line (AID 743012). Also: nearly all actives have a fitted effect of over 60% in size. Also: potency is read from the fitted curve at half-maximal effect. An outline of the steps: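 Viability of DNA repair-proficient chicken DT40 cells was assessed by CellTiter-Glo luminescence following 40 h compound exposure at 37 C/5% CO2.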
Background: qHTS replaces the single test concentration by a dilution series.

Experiment [3] is described as follows: qHTS assay for identifying genotoxic compounds that show differential cytotoxicity against isogenic chicken DT40 cell lines with known DNA damage response pathways - Rev3 mutant cell line (AID 743014). Also: nearly all actives have a fitted effect of over 55% in size. Also: potency is read from the fitted curve at half-maximal effect.
The nature of experiment [4]: qHTS assay for identifying genotoxic compounds that show differential cytotoxicity against isogenic chicken DT40 cell lines with known DNA damage response pathways - Rad54/Ku70 mutant cell line (AID 743015). Also: nearly all actives have a fitted effect of over 60% in size. Also: potency is read from the fitted curve at half-maximal effect.
The nature of experiment [5]: qHTS assay to identify small molecule antagonists of the androgen receptor (AR) signaling pathway - cell viability counter screen (AID 743033; also: nearly all actives have a fitted effect of over 45% in size).
Experiment [6] concerns the target Androgen receptor (Homo sapiens) (UniProt P10275). As to the kind of experiment: qHTS assay to identify small molecule agonists of the androgen receptor (AR) signaling pathway (AID 743036; active = well fitted activation curve with a large enough effect in the signal ratio in the repeat runs, with a control signal flat, not every such curve was filed as active; the % refers to the signal ratio). An outline of the steps: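 Agonist activity was scored by beta-lactamase reporter fluorescence in stably transfected HEK293 cells exposed to compounds for 16 h at 37C and 5% CO2. Substrate loading took 2 h at room temperature.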

Experiment [7] has the same target. As to the kind of experiment: qHTS assay to identify small molecule agonists of the androgen receptor (AR) signaling pathway using the MDA cell line (AID 743040; also: nearly all actives have a fitted effect of over 20% in size). Summed up:
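Stable MMTV-luciferase reporter in MDA-kb2 cells; note the promoter carries GR as well as AR response elements. 16 h compound treatment, 37C, 0% CO2; ONE-Glo luminescence endpoint.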

Experiment [8] is described as follows: qHTS assay to identify small molecule antagonists of the androgen receptor (AR) signaling pathway using the MDA cell line - cell viability counter screen (AID 743041; also: nearly all actives have a fitted effect of over 45% in size; also: potency is read from the fitted curve at half-maximal effect). An outline of the steps: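 Using the breast carcinoma line MDA-kb2 AR-luc, test chemicals were co-incubated with R1881 for 16 h; CellTiter-Fluor reagent, added at 15.5 h, provided a fluorescence measure of live cells.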

Experiment [9] concerns the target Androgen receptor (Homo sapiens) (UniProt P10275). As to the kind of experiment: qHTS assay to identify small molecule antagonists of the androgen receptor (AR) signaling pathway using the MDA cell line (AID 743042; also: nearly all actives have a fitted effect of over 55% in size). Summed up: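 Antagonist mode: compounds plus R1881 agonist added to MDA-kb2 AR-luc cells, incubated 16 h at 37C. Luciferase reporter luminescence quantified, with multiplexed CellTiter-Fluor readout for cell viability.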

Experiment [10] in a line: qHTS assay to identify small molecule antagonists of the thyroid receptor (TR) signaling pathway - cell viability counter screen (AID 743064). Also: nearly all actives have a fitted effect of over 50% in size. Also: potency is read from the fitted curve at half-maximal effect. An outline of the steps:
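Same-well viability check: GH3.TRE-Luc cells stimulated with 1 nM T3 alongside test compound for 23.5 h, followed by CellTiter-Fluor fluorescence.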

Experiment [11] is described as follows: qHTS assay to identify small molecule antagonists of the thyroid receptor (TR) signaling pathway (AID 743065). Also: nearly all actives have a fitted effect of over 55% in size. Also: potency is read from the fitted curve at half-maximal effect. An outline of the steps:
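Antagonism measured as loss of luciferase signal in GH3 cells stably carrying a TRE-luciferase reporter, co-treated with compound and T3 (1 nM final) for 23.5 h at 37 C. Viability was read in the same well by CellTiter-Fluor.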

Experiment [12] deals with thyroid hormone receptor (rat, GH3 cells). As to the kind of experiment: qHTS assay to identify small molecule agonists of the thyroid receptor (TR) signaling pathway (AID 743066; calls by dose curve).
Experiment [13] deals with Estrogen receptor (Homo sapiens) (UniProt P03372). Put plainly: qHTS assay to identify small molecule antagonists of the estrogen receptor alpha (ER-alpha) signaling pathway (AID 743069; active = well fitted curve in the direction sought with a large enough effect in the signal ratio in the repeat runs, not every such curve was filed as active; the % refers to the signal ratio). An outline of the steps: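 Fluorescence intensity from a beta-lactamase FRET substrate served as the read-out. Cells: HEK293 with stably integrated ER-alpha-UAS-bla reporter. Agonist 17beta-estradiol was co-added with compounds; incubation 18 hr at 37C, substrate 2 hr at room temperature.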
Sequence of Estrogen receptor (Homo sapiens) (P03372 whole entry, looked up): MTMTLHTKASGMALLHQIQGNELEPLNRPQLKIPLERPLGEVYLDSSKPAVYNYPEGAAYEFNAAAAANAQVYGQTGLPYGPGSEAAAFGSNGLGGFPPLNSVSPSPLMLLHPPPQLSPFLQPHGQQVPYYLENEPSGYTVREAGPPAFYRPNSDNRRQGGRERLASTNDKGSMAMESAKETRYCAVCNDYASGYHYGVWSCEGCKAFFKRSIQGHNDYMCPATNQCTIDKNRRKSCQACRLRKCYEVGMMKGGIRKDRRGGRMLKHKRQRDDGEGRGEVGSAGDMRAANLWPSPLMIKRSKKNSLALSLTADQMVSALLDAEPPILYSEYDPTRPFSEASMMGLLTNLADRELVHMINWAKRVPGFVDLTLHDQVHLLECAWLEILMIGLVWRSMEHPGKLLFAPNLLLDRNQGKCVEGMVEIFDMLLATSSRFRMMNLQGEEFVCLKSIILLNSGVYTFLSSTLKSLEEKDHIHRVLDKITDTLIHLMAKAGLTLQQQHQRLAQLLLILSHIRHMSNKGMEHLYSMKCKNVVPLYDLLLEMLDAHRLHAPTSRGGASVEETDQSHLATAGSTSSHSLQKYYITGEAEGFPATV

The nature of experiment [14]: qHTS assay to identify small molecule antagonists of the estrogen receptor alpha (ER-alpha) signaling pathway - cell viability counter screen (AID 743074; calls by dose curve; also: nearly all actives have a fitted effect of over 45% in size).
Experiment [15] addresses Estrogen receptor (Homo sapiens) (UniProt P03372). Put plainly: qHTS assay to identify small molecule agonists of the estrogen receptor alpha (ER-alpha) signaling pathway (AID 743075; calls by dose curve).
Experiment [16] has the same target. As to the kind of experiment: qHTS assay to identify small molecule agonists of the estrogen receptor alpha (ER-alpha) signaling pathway using the BG1 cell line (AID 743079). Also: nearly all actives have a fitted effect of over 20% in size. Also: potency is read from the fitted curve at half-maximal effect.
A short description of experiment [17]: qHTS assay to identify small molecule antagonists of the estrogen receptor alpha (ER-alpha) signaling pathway using the BG1 cell line (AID 743080; calls by dose curve;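 also: BG1 cells stimulated with 17beta-estradiol alongside compound; series mostly up to about 70 µM; nearly all actives have a fitted effect of over 25% in size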). An outline of the steps: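 Seeding, 24 h rest, compound transfer from DMSO, 17beta-estradiol addition, 21.5 h incubation, CellTiter-Fluor (30 min, 37 C), then ONE-Glo (30 min, room temperature): this sequence was run on BG1-Luc-4E2 reporter cells.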

Experiment [18] in a line: qHTS assay to identify small molecule antagonists of the estrogen receptor alpha (ER-alpha) signaling pathway using the BG1 cell line - cell viability counter screen (AID 743081).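 Also: compound given together with 17beta-estradiol as the ER stimulus; series mostly up to about 70 µM; nearly all actives have a fitted effect of over 45% in size.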
Experiment [19] addresses Aromatase (Homo sapiens) (UniProt P11511). As to the kind of experiment: qHTS assay to identify aromatase inhibitors (AID 743083). Also: nearly all actives have a fitted effect of over 55% in size. Also: potency is read from the fitted curve at half-maximal effect.

Molecules are shown by their SMILES. “And” between values parts separate entries of the source, which are not always exact repeats. Identical values can stand only once. Results filed as inconclusive are left out. The source made the active and inactive calls. Unless noted, calls follow the shape of the dose curve; as a rule, active = well fitted curve in the direction sought with a large enough effect in the repeat runs; inconclusive = weak or mixed curves; inactive = no such curve, though single readings can be large; an effect the other way counts as inactive or inconclusive.

Sequence of Androgen receptor (Homo sapiens) (P10275 whole entry, looked up): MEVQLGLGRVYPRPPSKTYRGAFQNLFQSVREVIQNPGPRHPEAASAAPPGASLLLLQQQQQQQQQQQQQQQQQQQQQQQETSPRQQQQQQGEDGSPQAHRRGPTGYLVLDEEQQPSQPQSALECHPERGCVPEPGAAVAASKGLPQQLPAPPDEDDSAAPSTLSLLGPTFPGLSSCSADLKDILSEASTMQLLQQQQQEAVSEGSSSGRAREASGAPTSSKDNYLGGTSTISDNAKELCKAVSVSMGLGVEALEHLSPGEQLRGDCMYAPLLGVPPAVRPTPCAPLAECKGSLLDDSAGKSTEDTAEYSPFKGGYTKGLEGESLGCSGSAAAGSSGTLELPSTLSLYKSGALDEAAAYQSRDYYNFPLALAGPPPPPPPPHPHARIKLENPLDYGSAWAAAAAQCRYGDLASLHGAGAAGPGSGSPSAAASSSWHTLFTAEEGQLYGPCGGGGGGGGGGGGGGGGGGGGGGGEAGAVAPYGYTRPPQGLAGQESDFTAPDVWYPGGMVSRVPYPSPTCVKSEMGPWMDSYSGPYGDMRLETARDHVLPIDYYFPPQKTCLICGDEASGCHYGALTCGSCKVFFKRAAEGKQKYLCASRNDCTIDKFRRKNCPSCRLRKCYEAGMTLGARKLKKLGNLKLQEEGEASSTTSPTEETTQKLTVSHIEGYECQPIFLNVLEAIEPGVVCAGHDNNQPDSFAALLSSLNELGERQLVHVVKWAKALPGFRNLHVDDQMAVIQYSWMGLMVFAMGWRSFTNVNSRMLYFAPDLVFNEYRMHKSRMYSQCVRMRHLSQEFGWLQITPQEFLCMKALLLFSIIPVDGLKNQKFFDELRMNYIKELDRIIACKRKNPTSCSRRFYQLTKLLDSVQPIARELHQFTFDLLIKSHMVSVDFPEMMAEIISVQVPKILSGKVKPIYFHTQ
Sequence of Aromatase (Homo sapiens) (P11511 whole entry, looked up): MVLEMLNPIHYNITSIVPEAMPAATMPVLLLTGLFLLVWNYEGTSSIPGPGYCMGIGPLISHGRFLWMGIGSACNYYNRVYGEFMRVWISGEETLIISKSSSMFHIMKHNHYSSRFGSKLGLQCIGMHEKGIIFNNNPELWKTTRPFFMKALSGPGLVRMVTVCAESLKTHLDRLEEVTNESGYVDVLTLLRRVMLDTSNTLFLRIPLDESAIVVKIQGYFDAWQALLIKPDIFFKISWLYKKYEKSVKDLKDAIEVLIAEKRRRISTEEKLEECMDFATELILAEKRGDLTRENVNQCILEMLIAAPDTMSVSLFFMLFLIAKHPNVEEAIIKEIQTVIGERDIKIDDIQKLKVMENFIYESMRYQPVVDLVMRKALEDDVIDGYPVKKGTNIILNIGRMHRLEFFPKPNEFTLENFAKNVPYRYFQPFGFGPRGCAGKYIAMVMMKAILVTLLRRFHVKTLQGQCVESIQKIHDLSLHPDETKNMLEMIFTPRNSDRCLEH

`NCCCN1CCOCC1`: the Potency entry in experiment [1], in [2], in experiment [3], in [4], in [5] and in [6] was “inactive” each time. Also, the Potency result in experiment [7], in experiment [9], in experiment [10], in experiment [11], in experiment [12] and in [13] was “inactive” in each case. The Potency entry in experiment [14], in experiment [15], in experiment [16], in [17], in [18] and in experiment [19] was “inactive” each time. Besides, the Potency in experiment [8] was 30.6 µM (active).
Regarding `COc1ccc(C(=O)Nc2nc3ccccc3c(NCc3ccccc3)c2C#N)cc1`, the Potency entry in [1], in [5], in experiment [8], in experiment [10], in experiment [11] and in [12] was “inactive” in each case. Also, the Potency result in [14], in experiment [15] and in experiment [18] was “inactive” each time. The Potency in experiment [2] is 27.3 µM (active); in [3] it was 38.6 µM (active); in experiment [4] it was 15.4 µM (active).
With `CN(C)CCN(Cc1ccccc1)c1ccccn1`, the Potency result in experiment [1], in experiment [2], in experiment [3], in experiment [4], in experiment [5] and in [8] was “inactive” throughout. Further, the Potency entry in experiment [10], in experiment [11], in [12], in experiment [13], in experiment [14] and in experiment [15] was “inactive” each time. Further, the Potency entry in experiment [16], in [17], in experiment [18] and in experiment [19] was “inactive” throughout.
Regarding `CC(C)(C)OCC1CO1` (configuration not stated), the Potency result in experiment [1], in [2], in [3], in experiment [4], in experiment [5] and in [8] was “inactive” in each case. Also, the Potency entry in experiment [10], in [11], in [12], in experiment [14] and in [18] was “inactive” throughout.
With `O=C1CCCCCCCCCCCC(=O)OCCO1`, the Potency entry in experiment [1], in experiment [5], in [7], in [9], in experiment [12] and in [14] was “inactive” throughout. For the same molecule, the Potency entry in experiment [15], in experiment [16], in experiment [17] and in experiment [18] was “inactive” in each case. Besides, the Potency in experiment [2] is 54.5 µM (active); in [3] it was 27.3 µM (active); in [4], 27.3 µM (active); in experiment [19], 48.6 µM (active).
As for `NC(N)=NCCC[C@H](N)C(=O)O`, the Potency entry in experiment [1], in experiment [2], in [3], in experiment [4], in [5] and in [8] was “inactive” each time. For the same molecule, the Potency result in experiment [10], in [11], in experiment [12], in experiment [13], in experiment [14] and in experiment [15] was “inactive” in each case. Further, the Potency result in experiment [16], in experiment [17], in experiment [18] and in experiment [19] was “inactive” throughout.
With `O=S(=O)(Oc1ccc(Cl)cc1)c1ccccc1`, the Potency result in [1], in experiment [2], in [5], in experiment [8], in experiment [10] and in [11] was “inactive” throughout. The Potency entry in [12], in [13], in experiment [14], in [15], in experiment [17] and in experiment [18] was “inactive” throughout. Further, in experiment [19], the Potency entry was “inactive”. Moreover, the Potency was 61.1 µM (active) in [3] and 54.5 µM (active) in [4].
`CCC(C)O` (configuration not stated): the Potency result in [1], in experiment [2], in experiment [3], in [4], in [5] and in experiment [8] was “inactive” in each case. The Potency entry in [10], in experiment [11], in experiment [12] and in experiment [18] was “inactive” throughout.
Regarding `O=P(O)(OCc1ccccc1)OCc1ccccc1`, the Potency entry in experiment [1], in experiment [2], in experiment [3], in experiment [4], in experiment [5] and in [8] was “inactive” throughout. In addition, the Potency entry in [10], in experiment [11], in [13], in experiment [14], in experiment [15] and in experiment [16] was “inactive” throughout. Further, the Potency entry in experiment [17], in [18] and in experiment [19] was “inactive” throughout.
Take `O=C(OCCc1ccccc1)c1ccccc1`: the Potency result in experiment [1], in [2], in [3], in [4], in experiment [5] and in experiment [8] was “inactive” in each case. Moreover, the Potency entry in experiment [11], in experiment [12], in experiment [13], in experiment [15], in experiment [18] and in experiment [19] was “inactive” in each case. The Potency in experiment [16] is 24.3 µM (active).
`CO[C@@H]1[C@H](OC(=O)/C=C/C=C/C=C/C=C/C(=O)O)CC[C@]2(CO2)[C@H]1[C@@]1(C)O[C@@H]1CC=C(C)C`: the Potency entry in [1], in [5], in experiment [8], in experiment [12], in [14] and in [15] was “inactive” each time. The Potency entry in experiment [16], in experiment [17], in experiment [18] and in experiment [19] was “inactive” throughout. Further, the Potency was 1.9 nM (active) and 12.2 nM (active) in experiment [2]; 2.1 nM (active) and 17.2 nM (active) in experiment [3]; 2.7 nM (active) and 10.9 nM (active) in [4].
`C=CC1CC2C=CC1C2` (configuration not stated): the Potency result in [1], in experiment [2], in experiment [3], in experiment [4], in experiment [5] and in experiment [8] was “inactive” in each case. In addition, the Potency result in experiment [11], in experiment [12], in experiment [13], in experiment [14], in [15] and in [16] was “inactive” throughout. Further, the Potency result in [17], in experiment [18] and in [19] was “inactive” in each case.
On to `C#Cc1cccc(Nc2ncnc3cc(OCCOC)c(OCCOC)cc23)c1`, for which the Potency entry in experiment [1], in experiment [5], in [8], in experiment [10], in experiment [12] and in experiment [15] was “inactive” throughout. The Potency entry in experiment [16] and in [17] was “inactive” in each case. In addition, the Potency in experiment [2] is 11.9 µM (active); in [3], 21.1 µM (active); in experiment [4], 13.3 µM (active); in [19], 18.8 µM (active).
As for `C#C[C@]1(O)CC[C@H]2[C@@H]3CCc4cc(OC5CCCC5)ccc4[C@H]3CC[C@@]21C`, the Potency result in experiment [1], in [5], in experiment [8], in experiment [14], in experiment [18] and in experiment [19] was “inactive” each time. Further, the Potency in [2] is 1.68 µM (active); in [3], 2.11 µM (active); in [4] it was 5.31 µM (active); in experiment [10], 18.8 µM (active); in [11], 16.8 µM (active).
On to `CCCCC(CC)COC(=O)CCCCCCCCC(=O)OCC(CC)CCCC` (configuration not stated), for which the Potency result in [1], in experiment [2], in experiment [3], in experiment [4], in [5] and in experiment [8] was “inactive” throughout. Besides, the Potency entry in [10], in experiment [12], in experiment [13], in [14], in experiment [15] and in experiment [17] was “inactive” in each case. For the same molecule, the Potency entry in [18] and in experiment [19] was “inactive” each time.
Take `COC(=O)c1ccc(I)cc1S(=O)(=O)NC(=O)Nc1nc(C)nc(OC)n1`: the Potency result in experiment [1], in [2], in experiment [3], in experiment [4], in experiment [5] and in [8] was “inactive” in each case. In addition, the Potency result in experiment [10], in experiment [11], in [14], in experiment [18] and in experiment [19] was “inactive” throughout.

For the origin of these results see PubChem BioAssay (Tox21).
